{
  "source": "paper PMC5540273",
  "about": "(PLoS ONE, 2017);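 also: kd values determined as follow-up on hits from a single-replicate KINOMEscan panel screen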",
  "key": {"AMPK-alpha1": {"tested_on": "T1, AMPK-alpha1", "T1 construct": "gene PRKAA1"}, "ARK5": {"tested_on": "T2, ARK5", "T2 construct": "gene NUAK1"}, "ASK1": {"tested_on": "T3, ASK1", "T3 construct": "gene MAP3K5"}, "ASK2": {"tested_on": "T4, ASK2", "T4 construct": "gene MAP3K6"}, "BIKE": {"tested_on": "T5, BIKE", "T5 construct": "gene BMP2K"}, "BRK": {"tested_on": "T6, BRK", "T6 construct": "gene PTK6"}},
  "data": [
    {"smiles": "CCCc1ccc(S(=O)(=O)NC2CCN(c3ccnc(Nc4ccc(F)cc4)n3)C2)cc1", "note": "(stereo not shown) [GSK1379715]", "values": [
      {"measurement": "Kd", "setting": "AKT2", "result": "> 10", "unit": "µM"}
    ]},
    {"smiles": "CS(=O)(=O)c1ccc(-c2nc3n(c2-c2ccncc2)CCC3)cc1", "note": "[SKF-105942]", "values": [
      {"measurement": "Kd", "setting": "AKT2", "result": "> 10", "unit": "µM"}
    ]},
    {"smiles": "Cc1c(Cn2ccn3c(=O)cc(N4CCOCC4)nc23)cccc1C(F)(F)F", "note": "[GSK2289044]", "values": [
      {"measurement": "Kd", "setting": "AKT3", "result": "> 10", "unit": "µM"}
    ]},
    {"smiles": "Nc1nc(-c2nccs2)c(-c2ccnc3ccccc23)s1", "note": "[GW693542]", "values": [
      {"measurement": "Kd", "setting": "AKT3", "result": "> 10", "unit": "µM"}
    ]},
    {"smiles": "Cc1nnc(-c2ccc3occ(-c4ccc(S(C)=O)cc4)c3c2)[nH]1", "note": "(stereo not shown)", "values": [
      {"measurement": "Kd", "setting": "AMPK-alpha1", "result": "> 10", "unit": "µM"}
    ]},
    {"smiles": "Cc1ccc(-c2cc(-c3c[nH]nc3-c3ccccn3)ccn2)cc1", "note": "[GW684088]", "values": [
      {"measurement": "Kd", "setting": "ARK5", "result": "> 10", "unit": "µM"}
    ]},
    {"smiles": "CC(C)(C)c1ccc(C(=O)Nc2cn3cc(-c4cccnc4)ccc3n2)cc1", "values": [
      {"measurement": "Kd", "setting": "ASK1", "result": 0.064, "unit": "µM"}
    ]},
    {"smiles": "CC(C)(C)c1ccc(C(=O)Nc2cn3cc(Cl)ccc3n2)cc1", "values": [
      {"measurement": "Kd", "setting": "ASK1", "result": 1.5, "unit": "µM"}
    ]},
    {"smiles": "CSc1nn2c(=O)cc(N3CCOCC3)nc2n1Cc1cccc(C(F)(F)F)c1C", "note": "[GSK2363608]", "values": [
      {"measurement": "Kd", "setting": "ASK2", "result": "> 10", "unit": "µM"}
    ]},
    {"smiles": "Cc1ccc(C(=O)Nc2ccc(Nc3ccnc4cc(-c5ccccn5)ccc34)cc2O)cc1.Cl", "note": "[GW440146]", "values": [
      {"measurement": "Kd", "setting": "BLK", "result": 0.063, "unit": "µM"}
    ]},
    {"smiles": "COc1ccccc1CNC(=O)c1cc(C(=O)c2ccccc2C)c[nH]1", "note": "[GSK364507]", "values": [
      {"measurement": "Kd", "setting": "BRSK2", "result": "> 10", "unit": "µM"}
    ]},
    {"smiles": "COc1cccc(-c2cc(-c3c[nH]nc3-c3ccccn3)ccn2)c1", "note": "[GW680338]", "values": [
      {"measurement": "Kd", "setting": "AURKC", "result": "> 10", "unit": "µM"}
    ]},
    {"smiles": "O=c1cc(N2CCOCC2)nc2n(Cc3cccc(Cl)c3Cl)ccn12", "note": "[GSK2286295]", "values": [
      {"measurement": "Kd", "setting": "AXL", "result": "> 10", "unit": "µM"}
    ]},
    {"smiles": "O=S(=O)(c1ccc(-c2ccnc3[nH]ccc23)cc1)N1CCCC1", "note": "[GSK846226]", "values": [
      {"measurement": "Kd", "setting": "BIKE", "result": 7.2, "unit": "µM"}
    ]},
    {"smiles": "COc1cc2nccc(Nc3ccc(NC(=O)c4ccc(C)cc4)c(O)c3)c2cc1OC.Cl", "note": "[GW440132]", "values": [
      {"measurement": "Kd", "setting": "BLK", "result": 0.23, "unit": "µM"}
    ]},
    {"smiles": "Cl.NC(=O)c1cccc(Nc2nccc(Nc3ccc(Oc4cccc(Cl)c4)c(Cl)c3)n2)c1", "note": "[GW659008]", "values": [
      {"measurement": "Kd", "setting": "BLK", "result": 2.6, "unit": "µM"}
    ]},
    {"smiles": "Cc1ccc(NC(=O)Nc2cccc(C(F)(F)F)c2)cc1", "note": "[GSK955403]", "values": [
      {"measurement": "Kd", "setting": "BMPR1A", "result": "> 10", "unit": "µM"}
    ]},
    {"smiles": "O=C1NC(=O)C(N2CCc3ccccc32)=C1c1ccccc1Cl", "note": "[SB-373598]", "values": [
      {"measurement": "Kd", "setting": "BMPR2", "result": "> 10", "unit": "µM"}
    ]},
    {"smiles": "NC(=O)c1nnc2ccccc2c1N", "values": [
      {"measurement": "Kd", "setting": "BMX", "result": "> 10", "unit": "µM"}
    ]},
    {"smiles": "Cc1c(O)cccc1Nc1ccnc2ccc(C(F)(F)F)cc12.Cl", "note": "[GW466413]", "values": [
      {"measurement": "Kd", "setting": "BRK", "result": 0.19, "unit": "µM"}
    ]},
    {"smiles": "O=C(O)COc1ncnc2cc(-c3ccc4[nH]ncc4c3)sc12", "values": [
      {"measurement": "Kd", "setting": "BRK", "result": "> 10", "unit": "µM"}
    ]},
    {"smiles": "O=C(Nc1n[nH]c2nc(-c3nccs3)c(Br)cc12)C1CC1", "note": "[SB-742251]", "values": [
      {"measurement": "Kd", "setting": "BRSK2", "result": 0.14, "unit": "µM"}
    ]},
    {"smiles": "O=C(Nc1n[nH]c2nc(-c3nccs3)c(Br)cc12)C1CCCC1", "note": "[SB-742609]", "values": [
      {"measurement": "Kd", "setting": "BRSK2", "result": 0.33, "unit": "µM"}
    ]},
    {"smiles": "CN(C)CCN(C)C(=O)c1cc(-c2ccncc2)c(-c2ccc(Cl)c(O)c2)o1.Cl.Cl", "note": "[SB-710397]", "values": [
      {"measurement": "Kd", "setting": "BUB1", "result": 0.39, "unit": "µM"}
    ]},
    {"smiles": "Cl.Oc1ccc(-c2nc(-c3ccccc3)[nH]c2-c2ccncc2)cc1", "note": "[SB-428218]", "values": [
      {"measurement": "Kd", "setting": "BUB1", "result": 0.56, "unit": "µM"}
    ]}
  ]
}
